The results in this text go back to PubChem BioAssay (NCATS).

Several values for one entry are separate records, joined by “and”; a condition that tells them apart may be missing. Identical values can stand only once. Results filed as inconclusive are left out. Activity calls are given as the source filed them. Unless noted, calls follow the shape of the dose curve; as a rule, active = well fitted curve in the direction sought with a large enough effect; inconclusive = small, poorly fitted or top-dose-only effect, or another doubt; inactive = no such curve, though single readings can be large; an effect the other way counts as inactive or inconclusive.

For assay [1], the target named is alpha-glucosidase (Oryza sativa, rice) (UniProt Q653V4). The experiment in a line: Counterscreen for Glucocerebrosidase Inhibitors: qHTS Assay for Rice alpha-Glucosidase at pH 5.0 (AID 997).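 Also: 0% = full activity with enzyme and -100% = basal without enzyme.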 The method, boiled down: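 Rice alpha-glucosidase (4 nM final) with 400 uM 4-methylumbelliferyl-alpha-D-glucopyranoside in citrate buffer pH 5.0, 20 min at room temperature, stopped at pH 10; fluorescence 365/440 nm, compounds 0.7 nM–77 uM, AC50 from Hill fits.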
Background: The purpose of a counterscreen is to sort out artefacts and off-target activity.

Assay [2] can be described thus: Validation of Assay for Modulators of Lamin A Splicing (AID 1459; active = well fitted curve in the direction sought with a large enough effect in the signal ratio; the % refers to the signal ratio;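 also: cells exposed to compound for two days before reading; 0% is about no effect; ratio rise marks activators and ratio drop marks inhibitors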). The method, boiled down: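 Splicing correction read as GFP (500-530 nm) over DsRed2 (575-640 nm) object intensity after 48 h compound exposure of reporter HeLa S3 clones (600 cells/well, 2% FBS medium); ancitabine and cycloheximide titrations, 0.5% DMSO as vehicle.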
Assay [3] in a line: qHTS Assay for Lipid Storage Modulators (AID 1519; calls by dose curve; as to activity change, negative = inhibition: % is scaled to controls: 0 for no effect and ±100 for the full control effect). The following applies: Drosophila S3 cells, BODIPY lipid droplet/cell ratio, laser cytometry, cells loaded with oleic acid; for activity change, negative = inhibition: at 57.5 µM (top of the series). The method, boiled down: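 Cells seeded at 5,000 per well were treated with compounds over a concentration series and loaded with oleic acid (400 uM, as added). Lipid droplet fluorescence (488 nm excitation, 500-530 nm channel) was read by laser-scanning cytometry and normalized to 20 uM Triacsin C.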
(In general: Quantitative high-throughput screening tests each substance at several concentrations.)

Assay [4] in a line: Counterscreen for APE1 Inhibitors: Fluorescent Dye Displacement Validation Assay (AID 1707).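 Also: plate controls were ThO with dsDNA and no compound for no effect and ThO without dsDNA for full effect.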 The method, boiled down:
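Thiazole Orange (250 nM) bound to 50 nM TAMRA-labelled dsDNA with tetrahydrofuran abasic site; displacement by DNA-binding compounds lowers fluorescence. Buffer 50 mM Tris-HCl pH 7.5, 50 mM NaCl, 2 mM MgCl2, 0.01% Tween-20; endpoint read at 480/540 nm.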

In assay [5] the target is Endonuclease 4 (Escherichia coli (strain K12)) (UniProt P0A6C1). The experiment in a line: Counterscreen for APE1 Inhibitors: qHTS Validation Assay for Inhibitors of Endonuclease IV (AID 1708). Also: % is scaled to controls: 0 for no effect and ±100 for the full control effect. The method, boiled down: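 Enzymatic AP-site incision assay using a double-stranded THF substrate labelled with TAMRA and BHQ-2; released fluorescence signals activity. Enzyme 2 nM, substrate 50 nM, 15 min compound preincubation.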

Assay [6] can be described thus: qHTS for differential inhibitors of proliferation of Plasmodium falciparum line GB4 (AID 1816).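 Also: parasite growth measured after 72 h incubation.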 Also: potency is read from the fitted curve at half-maximal effect.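 As to activity change, negative = inhibition: 0% = vehicle DMSO and -100% = reference inhibitor.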 The following applies: Potency: Plasmodium falciparum GB4 proliferation inhibition.
The nature of assay [7]: qHTS for differential inhibitors of proliferation of Plasmodium falciparum line 3D7 (AID 1876).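 Also: parasite growth measured after three days of culture; 0% = vehicle wells and -100% = reference inhibitor wells.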
A short description of assay [8]: qHTS for differential inhibitors of proliferation of Plasmodium falciparum line D10 (AID 1877).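 Also: parasites grown with compound for 72 h before DNA staining; plate controls were vehicle wells for no effect and reference inhibitor wells for full effect.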
Assay [9] is described as follows: qHTS for differential inhibitors of proliferation of Plasmodium falciparum line Dd2 (AID 1882).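 Also: compound exposure of 72 h on infected erythrocytes; plate controls were DMSO vehicle for no effect and 0.29 µM artemisinin for full effect; nearly all actives have a fitted effect of over 65% in size.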 To be noted: Potency: Plasmodium falciparum Dd2 proliferation inhibition. The method, boiled down: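 SYBR Green I DNA fluorescence read-out, ex 485/em 535 nm. Signals were normalized to 0.29 uM artemisinin and DMSO wells, then corrected using vehicle-only plates flanking each stack. Parasite growth ran 72 h in erythrocytes before lysis.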

Assay [10] can be described thus: qHTS for differential inhibitors of proliferation of Plasmodium falciparum line HB3 (AID 1886).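 Also: parasites grown with compound for 72 h before SYBR Green readout.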 Also: potency is read from the fitted curve at half-maximal effect.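 As to activity change, negative = inhibition: plate controls were vehicle for no effect and reference inhibitor for full effect.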 To be noted: Potency: Plasmodium falciparum HB3 proliferation inhibition.
Assay [11] has as its target Ferritin light chain (Equus caballus) (UniProt P02791). The experiment in a line: qHTS Validation Assay for Identification of Novel General Anesthetics (AID 2323). Also: % is scaled to controls: 0 for no effect and ±100 for the full control effect. The method, boiled down:
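Competitive displacement of the profluorescent anesthetic 1-AMA (50% saturated, PBS) from 10 uM apoferritin, 10 min, room temperature. Activity is normalized 380/535 nm fluorescence; concentration-response fitted with a four-parameter Hill equation.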

Assay [12] has as its target ATP-dependent DNA helicase Q1 (Homo sapiens) (UniProt P46063). The experiment in a line: qHTS Validation Assay for Inhibitors of RecQ-Like Dna Helicase 1 (RECQ1) (AID 2353).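 Also: plate controls were DMSO vehicle for no effect and enzyme-free control for full effect.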 The method, boiled down: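 50 nM RECQ1T1 preincubated 15 min with compound in Tris pH 8.0 buffer with MgCl2, DTT, Tween-20 and 2.5 ug/ml poly(dI-dC); started with 200 nM TAMRA/BHQ-2 forked duplex and 2 mM ATP. Unwinding read as fluorescence (525/598 nm), two reads 2 h apart.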

Assay [13] addresses DNA repair nuclease/redox regulator APEX1 (Homo sapiens) (UniProt P27695). The experiment in a line: qHTS Validation Assay for Inhibitors of the Human Apurinic/apyrimidinic Endonuclease 1 (APE1) (AID 1705;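 also: TAMRA fluorescence gain over two minutes as APE1 cuts a quenched THF abasic duplex; % is scaled to controls: 0 for no effect and ±100 for the full control effect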). The method, boiled down: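 Activity read as rising fluorescence (598 nm emission, 525 nm excitation) from incision of a TAMRA/BHQ-2 duplex carrying a THF abasic site (50 nM). Compound and enzyme sat 15 min at RT before substrate start; signal change between first and third 60-s reads.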

Assay [14] can be described thus: qHTS for differential inhibitors of proliferation of Plasmodium falciparum line 7G8 (AID 1815).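 Also: parasite growth measured after three days of incubation.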 Also: potency is read from the fitted curve at half-maximal effect.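 As to activity change, negative = inhibition: plate controls were vehicle wells for no effect and reference inhibitor wells for full effect.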
Assay [15] can be described thus: qHTS for differential inhibitors of proliferation of Plasmodium falciparum line W2 (AID 1883).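 Also: parasites grown with compound for 72 h before lysis and staining.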 Also: potency is read from the fitted curve at half-maximal effect.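 As to activity change, negative = inhibition: 0% = vehicle wells and -100% = control inhibitor wells.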 The following applies: Potency: Plasmodium falciparum W2 proliferation inhibition.
The nature of assay [16]: qHTS Assay for Modulators of Human Peripheral Myelin Protein 22 (PMP22) Expression/Activity (AID 1967; active = well fitted curve in the direction sought with a large enough effect in the signal ratio; the % refers to the signal ratio;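 also: 0% = untreated cells and 100% end not stated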). The method, boiled down:
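Readout is the corrected green/red luminescence ratio after 24 h compound exposure, normalised to untreated cells (0%). Engineered MSC80 mouse Schwann cells express green luciferase from the mouse Pmp22 promoter and red luciferase from EF-alpha as internal control.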

The target of assay [17] is RecQ-like DNA helicase BLM (Homo sapiens) (UniProt P54132). Put plainly: qHTS Validation Assay for Inhibitors of Bloom's syndrome helicase (BLM) (AID 2364).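 Also: plate controls were DMSO vehicle for no effect and enzyme-free control for full effect.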 The method, boiled down: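 Forked 20-bp duplex substrate (200 nM, TAMRA/BHQ-2) plus 2 mM ATP added after 15 min compound preincubation with 50 nM enzyme, pH 8.0, poly(dI-dC) 2.5 ug/ml. Strand separation followed by fluorescence (525/598 nm) over 2 h, normalized to enzyme-free and DMSO controls.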

A short description of assay [18]: Cell Viability - LYMP1-002 - Assay at 40 hr (AID 994).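 Also: 0% = DMSO only and full inhibition = 92 µM tetraoctylammonium bromide; nearly all actives have a fitted effect of over 60% in size.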 The method, boiled down: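 Human lymphoblastoid cells, 2500/well in complete medium, were preincubated 5 hr at 37 C, then exposed to compounds for 40 hr at 37 C. Intracellular ATP was read by CellTiter-Glo luminescence after 30 min at room temperature; AC50 from Hill-equation fits.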
[19] abbreviates: measured here: cell count channel max response.
The mark [20] stands for this setting: measured here: lipid channel max response.

Chain of DNA repair nuclease/redox regulator APEX1 (Homo sapiens) (P27695 whole entry, looked up): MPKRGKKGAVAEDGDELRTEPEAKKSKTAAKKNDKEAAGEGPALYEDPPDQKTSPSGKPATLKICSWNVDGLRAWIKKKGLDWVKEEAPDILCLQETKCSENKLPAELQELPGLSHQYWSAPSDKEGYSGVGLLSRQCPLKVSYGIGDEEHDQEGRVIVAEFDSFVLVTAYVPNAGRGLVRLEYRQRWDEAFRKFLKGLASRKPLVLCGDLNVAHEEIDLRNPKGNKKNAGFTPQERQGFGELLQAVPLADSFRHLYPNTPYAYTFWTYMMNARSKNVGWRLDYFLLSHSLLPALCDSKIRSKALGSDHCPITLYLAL
Chain of ATP-dependent DNA helicase Q1 (Homo sapiens) (P46063 whole entry, looked up): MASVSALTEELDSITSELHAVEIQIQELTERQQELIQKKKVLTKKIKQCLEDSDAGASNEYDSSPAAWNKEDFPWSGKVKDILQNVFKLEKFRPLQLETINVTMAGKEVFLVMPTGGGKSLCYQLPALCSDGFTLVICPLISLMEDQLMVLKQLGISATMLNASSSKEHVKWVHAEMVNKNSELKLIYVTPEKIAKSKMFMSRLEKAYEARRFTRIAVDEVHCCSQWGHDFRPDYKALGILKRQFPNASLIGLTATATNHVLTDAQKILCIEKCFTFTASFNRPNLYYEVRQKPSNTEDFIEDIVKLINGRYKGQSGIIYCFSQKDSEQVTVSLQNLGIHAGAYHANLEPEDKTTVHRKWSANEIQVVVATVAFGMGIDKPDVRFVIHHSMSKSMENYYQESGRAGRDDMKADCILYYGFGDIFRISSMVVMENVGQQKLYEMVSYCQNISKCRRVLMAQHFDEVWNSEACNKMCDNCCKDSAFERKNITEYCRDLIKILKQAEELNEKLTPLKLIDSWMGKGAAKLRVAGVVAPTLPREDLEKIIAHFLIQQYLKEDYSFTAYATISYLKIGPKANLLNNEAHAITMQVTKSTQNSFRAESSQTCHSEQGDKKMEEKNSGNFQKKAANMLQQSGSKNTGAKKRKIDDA
Chain of RecQ-like DNA helicase BLM (Homo sapiens) (P54132 whole entry, looked up): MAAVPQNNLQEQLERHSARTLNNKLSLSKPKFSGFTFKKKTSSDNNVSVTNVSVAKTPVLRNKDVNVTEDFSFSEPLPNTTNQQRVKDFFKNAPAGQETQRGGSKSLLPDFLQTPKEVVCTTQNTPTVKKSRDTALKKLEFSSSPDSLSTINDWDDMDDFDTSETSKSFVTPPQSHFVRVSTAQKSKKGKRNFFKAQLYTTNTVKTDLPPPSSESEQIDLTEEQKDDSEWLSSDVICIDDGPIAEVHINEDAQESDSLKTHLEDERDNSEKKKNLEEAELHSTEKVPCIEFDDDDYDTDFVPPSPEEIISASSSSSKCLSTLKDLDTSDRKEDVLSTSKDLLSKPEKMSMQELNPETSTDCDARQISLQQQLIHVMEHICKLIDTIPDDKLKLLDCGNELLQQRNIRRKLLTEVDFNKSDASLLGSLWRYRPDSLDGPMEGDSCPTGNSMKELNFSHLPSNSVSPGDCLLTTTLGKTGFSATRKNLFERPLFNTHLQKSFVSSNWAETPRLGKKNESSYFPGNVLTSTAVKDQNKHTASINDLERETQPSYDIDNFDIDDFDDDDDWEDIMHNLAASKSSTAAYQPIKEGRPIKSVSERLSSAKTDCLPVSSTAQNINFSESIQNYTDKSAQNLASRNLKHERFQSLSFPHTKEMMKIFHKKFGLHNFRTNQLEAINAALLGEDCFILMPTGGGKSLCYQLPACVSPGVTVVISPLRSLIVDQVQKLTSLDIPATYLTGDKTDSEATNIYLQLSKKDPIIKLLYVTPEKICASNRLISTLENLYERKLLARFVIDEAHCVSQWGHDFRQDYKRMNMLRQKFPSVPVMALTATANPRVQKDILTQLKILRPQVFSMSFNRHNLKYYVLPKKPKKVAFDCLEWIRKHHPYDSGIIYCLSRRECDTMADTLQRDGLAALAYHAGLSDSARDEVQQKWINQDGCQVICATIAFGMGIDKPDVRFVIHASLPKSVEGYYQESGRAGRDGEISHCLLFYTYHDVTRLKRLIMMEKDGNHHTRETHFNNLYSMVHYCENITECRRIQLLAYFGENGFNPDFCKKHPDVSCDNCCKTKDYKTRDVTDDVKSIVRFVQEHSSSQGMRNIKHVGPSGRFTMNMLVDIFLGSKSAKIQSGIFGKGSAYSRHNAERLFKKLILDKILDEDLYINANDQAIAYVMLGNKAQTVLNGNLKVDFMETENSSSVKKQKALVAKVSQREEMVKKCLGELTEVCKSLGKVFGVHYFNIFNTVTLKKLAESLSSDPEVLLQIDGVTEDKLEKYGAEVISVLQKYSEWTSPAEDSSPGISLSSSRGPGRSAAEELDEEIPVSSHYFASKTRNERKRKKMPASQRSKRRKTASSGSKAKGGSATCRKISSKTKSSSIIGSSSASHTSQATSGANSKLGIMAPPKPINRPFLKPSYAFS
Chain of Ferritin light chain (Equus caballus) (P02791 2-175 limits assumed): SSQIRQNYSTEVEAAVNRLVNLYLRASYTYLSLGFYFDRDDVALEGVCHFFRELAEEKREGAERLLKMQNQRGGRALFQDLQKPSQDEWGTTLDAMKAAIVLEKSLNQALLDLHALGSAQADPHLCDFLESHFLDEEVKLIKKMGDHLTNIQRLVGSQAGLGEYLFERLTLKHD

`O=C(O)Cc1ccc(O)c(O)c1`: the outcome in [1] and in [2] was inactive. The activity change, negative = inhibition in [3] is -0.0553% (inactive). The max response is -16.6% in [3] (setting [19]) and -14.9% in assay [3] (setting [20]). The Potency entry in [4], in assay [5], in assay [6], in [7], in [8] and in assay [9] was “inactive” throughout. The Potency entry in assay [10], in assay [11] and in assay [12] was “inactive” each time.

For `COC(=O)C(N)Cc1ccc(Cl)cc1` (stereo not drawn), the molecule was classed as inactive in [2]. Besides, the Potency entry in [13], in assay [4], in assay [5], in assay [14], in assay [6] and in assay [7] was “inactive” in each case. For the same molecule, the Potency result in assay [8], in assay [9], in [15], in assay [10], in assay [11] and in [12] was “inactive” throughout.

Turning to `OCC1NCC(O)C(O)C1O` (stereo not drawn), the result in assay [2] and in [16] was inactive. The Potency result in assay [13], in assay [4], in assay [5], in assay [14], in assay [6] and in assay [7] was “inactive” in each case. In addition, the Potency result in assay [8], in assay [9], in assay [15], in assay [10], in [11] and in assay [12] was “inactive” throughout. In assay [17], the Potency result is “inactive”.

As for `O=C(O)C1CCCNC1` (stereo not drawn), the call in assay [2] and in assay [16] was inactive. The activity change, negative = inhibition in assay [3] was 0.3% (inactive). In addition, the max response was determined as 0.529% in [3] (setting [19]) and 0.762% in assay [3] (setting [20]). Besides, the Potency result in assay [4], in assay [5], in [14], in [6], in [7] and in [8] was “inactive” throughout. In addition, the Potency entry in assay [9], in [10] and in assay [12] was “inactive” throughout.

Regarding `C=CCn1c(=O)c2c(nc(-c3ccc(S(=O)(=O)O)cc3)n2C)n(C)c1=O`, the result in assay [1], in [2] and in assay [16] was inactive. For the same molecule, the Potency result in assay [13], in assay [4], in assay [5], in assay [14], in assay [6] and in assay [7] was “inactive” in each case. The Potency result in [8], in assay [9], in assay [15], in assay [10], in assay [11] and in [12] was “inactive” throughout.

As for `NC(=O)c1ccccc1`, the molecule was classed as inactive in assay [18], in [1] and in assay [2]. Besides, the Potency entry in assay [13], in assay [4], in assay [5], in assay [14], in assay [6] and in [7] was “inactive” in each case. For the same molecule, the Potency entry in assay [8], in assay [9], in [15], in assay [10] and in assay [11] was “inactive” each time.

Regarding `Oc1ccc(Cn2cc[nH]c2=S)cc1`, the molecule was classed as inactive in assay [1], in assay [2] and in [16]. The Potency entry in assay [13], in assay [4], in [5], in assay [14], in [6] and in [7] was “inactive” in each case. The Potency entry in assay [8], in assay [9], in [15], in assay [10], in assay [11] and in [12] was “inactive” each time.

Take `CC(C)C[C@H](NC(=O)[C@H](O)[C@H](N)Cc1ccccc1)C(=O)O`: the result in [2] was inactive. In addition, the Potency result in assay [13], in [4], in assay [5], in assay [14], in assay [6] and in assay [7] was “inactive” throughout. The Potency result in assay [8], in assay [9], in [15], in assay [10], in assay [11] and in assay [12] was “inactive” each time.

Take `Cc1ccc([N+](=O)[O-])cc1S(=O)(=O)N(C)C`: the molecule was classed as inactive in assay [1], in [2] and in assay [16]. In addition, the activity change, negative = inhibition in assay [3] was -0.817% (inactive) and -0.0593% (inactive). The max response in [3] (setting [19]) was 1.19% and 66.8%; in [3] (setting [20]) it was 0.358% and 67%. Further, the Potency entry in [14], in assay [6], in assay [7], in [8], in assay [9] and in assay [15] was “inactive” throughout. Moreover, the Potency entry in assay [10], in assay [11] and in assay [17] was “inactive” each time.

`N#CC(C#N)=C(N)/C(C#N)=C/c1ccc(O)cc1`: the result in [1] and in [2] was inactive. In addition, the Potency entry in assay [13], in [4], in assay [5], in assay [8], in assay [9] and in [15] was “inactive” each time. The Potency entry in [11] and in assay [12] was “inactive” each time.

For `COc1cccc(OC)c1OCCNCC1CSc2ccccc2O1` (stereo not drawn), in assay [2], the outcome was inactive. Besides, the Potency result in assay [13], in assay [4], in [11], in assay [12] and in assay [17] was “inactive” in each case. Further, the Potency in assay [14] was 7.94 µM (active); in assay [6], 4.47 µM (active); in assay [15], 3.98 µM (active); in assay [10] it was 12.6 µM (active).

Consider `Cn1ccnc1`, for which the result in assay [1], in assay [2] and in [16] was inactive. Moreover, the Potency result in assay [13], in assay [4], in assay [14], in assay [6], in assay [7] and in assay [8] was “inactive” each time. For the same molecule, the Potency entry in [9], in [15], in assay [10], in [11], in assay [12] and in assay [17] was “inactive” in each case.
